Test [1] in a line: CCTE_Simmons_CellTiterGLO_HEK293T: Viability Assessment in CCTE's Assays for Thyroperoxidase (TPO) Inhibition, Simmons Lab (AID 2283665).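 Further: cells exposed to compound for 24 h before readout; actives reduce ATP signal below DMSO vehicle meaning cytotoxicity.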 An outline of the steps:
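ATP depletion measured in HEK293T cells after 24 h dosing (8 concentrations, 5 nM–87.5 uM final; DMSO 0.5%) using CellTiter-Glo luminescence; curves fit for loss of signal against DMSO baseline.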
In general terms: ATP-based viability assays read luminescence as a measure of living cells.

The nature of test [2]: CEETOX_H295R_MTT_cell_viability: Viability Assessment in the CeeTox HT-H295R MTT Assay (AID 2283718; active means hit-call score of the fitted dose curve at least 0.9, where 1 is the maximum; inactive means score below 0.9). A digest of the protocol:
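H295R cells prestimulated 48 h with 10 uM forskolin, then exposed 48 h to test chemical (0.1% DMSO final). Viability by MTT (0.5 mg/ml, 4 h, 37 C), absorbance 570/650 nm; percent change versus DMSO, bidirectional fit.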

Test [3] is described as follows: ArunA_CellTiter_hNC: Viability Assessment in the ArunA Biomedical's Oris Neural Crest (hNC) Cell Migration Assay (AID 2283752). An outline of the steps: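 Cytotoxicity endpoint run alongside the migration assay: neural crest cells on Matrigel, 60,000 per well, preincubated 16 h at 37C, treated 72 h; CellTiter Aqueous One signal loss relative to DMSO.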

Each structure is given as a SMILES string. Records with an inconclusive call do not appear. Activity calls are given as the source filed them. How the source made its calls, unless noted: active means hit-call score of the fitted dose curve at least 0.9, where 1 is the maximum; inconclusive means response in the unintended direction; inactive means score below 0.9.

The source of these data is PubChem BioAssay (EPA / NIEHS).

A word on the AC50: it is the midpoint of the concentration-response curve, whichever way the signal moves. As to `CC1(C)CCC(Cc2ccc(Cl)cc2)C1(O)Cn1cncn1` (centres undefined), the half-maximal activity concentration (AC50) in test [1] is 89 µM (active). The call in test [2] was inactive.

For `Clc1ccc(COC(Cn2ccnc2)c2ccc(Cl)cc2Cl)cc1` (centres undefined), the half-maximal activity concentration (AC50) in test [1] is 22.4 µM (active).

For the compound `ClCC(Cl)CCl`, the outcome in test [3] was inactive.
